Screens deposited in PubChem BioAssay by DiRusso Lab, Biochemistry Department, University of Nebraska.
The sample as a whole holds a higher share of hits than the screen did.
Chlamy TAG: inducers of TAG accumulation in Chlamydomonas, primary screen, qHTS, Chlamydomonas reinhardtii; Nile Red fluorescence, 72 h; calls only at 10 µM (by protocol); hit rate 0.84% among 44,000; call rule not given here;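 further: hits raise Nile Red signal meaning more stored TAG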
Starred values were filed as active, the others as inactive.

Screening O=C(Nc1ccc(Cl)cc1F)c1c(F)c(F)c(F)c(F)c1F returned Chlamy TAG active.
Cc1ccc([N+](=O)[O-])cc1-c1ccc(/C=C(\C#N)c2nc3ccccc3[nH]2)o1 was read as Chlamy TAG inactive.
Cc1ccc(NC(=O)c2ccc(Cl)cc2)c(C)c1 was read as Chlamy TAG inactive.
Screening Cc1cc(=O)[nH]c(SCCOc2ccc(Cl)cc2)n1 returned Chlamy TAG inactive.
Screening Cc1cccc(Cn2c(C(C)O)nc3ccccc32)c1 (stereo unspecified) returned Chlamy TAG inactive.
Clc1ccc(OCCn2ccnc2)c(Br)c1 was read as Chlamy TAG inactive.
Screening C(=C\c1ccccc1)/CN1CCN(C2C3CC4CC(C3)CC2C4)CC1 (stereo unspecified) returned Chlamy TAG active.
`COc1cc(C)nc(NCc2ccccc2)n1` gave Chlamy TAG active.
For CCOc1ccc(CN(C)C2CCN(C)CC2)cc1 the results were Chlamy TAG inactive.
Cc1cc(Cl)ccc1NC(=O)c1ccc([N+](=O)[O-])c(C)c1 was read as Chlamy TAG inactive.
For C/C=C(\C)CN(C)CCN(C)C the results were Chlamy TAG inactive.
Cc1cc(Cl)c(OCCOCCN2CCN(C)CC2)c(Br)c1 was read as Chlamy TAG active.
COc1ccc(OCC(=O)Nc2cc(OC)c(OC)cc2C(=O)O)cc1 was read as Chlamy TAG inactive.
For Brc1ccc2ncnc(N3CCOCC3)c2c1 the results were Chlamy TAG inactive.
CN1CCC(N(C)Cc2coc3ccccc3c2=O)CC1 was read as Chlamy TAG inactive.
OC(Cc1ccccc1)c1ccccc1 (stereo unspecified) was read as Chlamy TAG inactive.
For O=C(Nc1ccccc1[N+](=O)[O-])C12CC3CC(CC(C3)C1)C2 the results were Chlamy TAG inactive.
`COc1ccc(CCNC2CCC(c3ccccc3)CC2)cc1` (stereo unspecified) gave Chlamy TAG inactive.
Cc1cc(C)c(OCCN2CCOCC2)c(C)c1 was read as Chlamy TAG inactive.
For O=C(Nc1ccc(-c2nc3ncccc3o2)cc1)c1ccccc1[N+](=O)[O-] the results were Chlamy TAG inactive.
CC(C)(C)C(=O)NCCC12CC3CC(CC(C3)C1)C2 was read as Chlamy TAG inactive.
COc1ccc(CN2CCN(c3ncnc4sc5c(c34)CCCC5)CC2)cc1 was read as Chlamy TAG active.
COc1ccc(-c2nc3cc(NC(=O)c4ccccc4)ccc3o2)cc1 was read as Chlamy TAG inactive.
O=C(O)CCCC(=O)Nc1ccc(Cl)cc1 was read as Chlamy TAG inactive.
COc1nc(NS(=O)(=O)c2ccc(NC(C)=O)cc2)nc(C)c1Cl was read as Chlamy TAG inactive.
`COc1ccccc1N1CCN(CCC(=O)Nc2cccc(Cl)c2)CC1` gave Chlamy TAG inactive.
For c1coc(CN2CCN(C3CCCCC3)CC2)c1 the results were Chlamy TAG active.
Cc1ccc(C(=O)N2CCN(C/C=C/c3ccccc3)CC2)o1 was read as Chlamy TAG inactive.
`COc1cccc(CN2CCN(Cc3ccc(F)cc3)CC2)c1OC` gave Chlamy TAG active.
Screening CN(CC(O)COCc1ccccc1)C1CCCCC1 (stereo unspecified) returned Chlamy TAG inactive.
CC(CCc1ccc(O)cc1)NC1C2CC3CC(C2)CC1C3 (stereo unspecified) was read as Chlamy TAG active.
Screening O=C(Nc1ccccc1C(=O)NCc1ccccc1)c1ccc([N+](=O)[O-])cc1 returned Chlamy TAG active.
For O=[N+]([O-])c1ccccc1S(=O)(=O)Nc1ccc(S(=O)(=O)N2CCOCC2)cc1 the results were Chlamy TAG inactive.
`Cc1c(NS(=O)(=O)c2cccs2)c(=O)n(-c2ccccc2)n1C` gave Chlamy TAG inactive.
Screening CCOc1ccc(CN2CCC(O)CC2)cc1 returned Chlamy TAG inactive.
Cc1cc(OCCCN2CCN(C)CC2)ccc1C(C)C was read as Chlamy TAG inactive.
`O=C(Nc1ccc(Br)cc1F)c1c(F)c(F)c(F)c(F)c1F` gave Chlamy TAG inactive.
Screening COc1cc(C(=O)Nc2cccc(F)c2)cc(OC)c1OC returned Chlamy TAG inactive.
For CC(=O)N(C1=C(Nc2ccccc2)C(=O)c2ccccc2C1=O)c1ccccc1 the results were Chlamy TAG active.
CCc1ccc2oc(-c3ccc(NC(=O)c4cc(OC)c(OC)c(OC)c4)cc3)nc2c1 was read as Chlamy TAG inactive.
`N/C(=N/OC(=O)Oc1ccccc1)c1ccc(Br)cc1` gave Chlamy TAG inactive.
`C=CCc1cccc(C)c1OCCCN1CCN(C)CC1` gave Chlamy TAG active.
For NC(=O)Oc1ccc(C2CCCCC2)cc1 the results were Chlamy TAG inactive.
Screening O=C(NCCSc1ccc(Cl)cc1)Nc1ccc(Cl)cc1 returned Chlamy TAG inactive.
`CCC(C)c1ccc(NC(=O)c2ccc([N+](=O)[O-])cc2Cl)cc1` (stereo unspecified) gave Chlamy TAG inactive.
Cc1ccc(C(=O)Nc2ccncc2)cc1[N+](=O)[O-] was read as Chlamy TAG inactive.
`CC(C)C(C(=O)NC(C)(C)C)N1C(=O)c2ccccc2C1=O` (stereo unspecified) gave Chlamy TAG inactive.
Cc1c(C(=O)Nc2ccccc2C(=O)NCc2ccccc2)cccc1[N+](=O)[O-] was read as Chlamy TAG active.
`CN(CCO)C12CC3CC(CC(C3)C1)C2` gave Chlamy TAG inactive.
CCCN1CCC(N2CCN(S(=O)(=O)c3ccc(F)cc3)CC2)CC1 was read as Chlamy TAG inactive.
`COc1ccc(OC)c(-c2cc(C(=O)Nc3nnc(-c4ccncc4)s3)c3ccccc3n2)c1` gave Chlamy TAG inactive.
`CC(=O)c1ccc(NC(=O)COc2ccc([N+](=O)[O-])cc2)cc1` gave Chlamy TAG inactive.
Screening CCOc1cc(C(=O)Nc2ccc([N+](=O)[O-])cc2Cl)cc(OCC)c1OCC returned Chlamy TAG inactive.
`COc1cc(CN2CCN(Cc3cccc([N+](=O)[O-])c3)CC2)cc(OC)c1OC` gave Chlamy TAG inactive.
COc1ccc(C(O)=C2C(=O)C(=O)N(CCCN3CCOCC3)C2c2ccc(N(C)C)cc2)cc1 (stereo unspecified) was read as Chlamy TAG inactive.
CCN(CC)CC#CC(C)(O)C(C)C (stereo unspecified) was read as Chlamy TAG inactive.
Screening CC(C)c1ccc(C(=O)Nc2ccccc2C(N)=O)cc1 returned Chlamy TAG inactive.
For CCC(C)N1CCN(CC2CC3C=CC2C3)CC1 (stereo unspecified) the results were Chlamy TAG inactive.
For CCN(CC)c1ccc(CN2CCSCC2)cc1 the results were Chlamy TAG inactive.
`C#CCN1C(=O)C(=O)c2cc(Br)ccc21` gave Chlamy TAG inactive.
